# FLuc modulator = firefly luciferase modulation, counter-screen for miR-21 project | Potency, µM (highest dose often 57.5 µM), for inactives: top-dose activity change, negative = inhibition, actives largely listed as inhibitors | purified FLuc, Km substrates, luminescence inhibition | 6.9% of 360,000 active | AID 588342 | P08659;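 further: plate controls were vehicle for no effect and reference inhibitor for full effect; nearly all actives have a fitted effect of over 55% in size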
# Target sequence (P08659 whole entry, looked up): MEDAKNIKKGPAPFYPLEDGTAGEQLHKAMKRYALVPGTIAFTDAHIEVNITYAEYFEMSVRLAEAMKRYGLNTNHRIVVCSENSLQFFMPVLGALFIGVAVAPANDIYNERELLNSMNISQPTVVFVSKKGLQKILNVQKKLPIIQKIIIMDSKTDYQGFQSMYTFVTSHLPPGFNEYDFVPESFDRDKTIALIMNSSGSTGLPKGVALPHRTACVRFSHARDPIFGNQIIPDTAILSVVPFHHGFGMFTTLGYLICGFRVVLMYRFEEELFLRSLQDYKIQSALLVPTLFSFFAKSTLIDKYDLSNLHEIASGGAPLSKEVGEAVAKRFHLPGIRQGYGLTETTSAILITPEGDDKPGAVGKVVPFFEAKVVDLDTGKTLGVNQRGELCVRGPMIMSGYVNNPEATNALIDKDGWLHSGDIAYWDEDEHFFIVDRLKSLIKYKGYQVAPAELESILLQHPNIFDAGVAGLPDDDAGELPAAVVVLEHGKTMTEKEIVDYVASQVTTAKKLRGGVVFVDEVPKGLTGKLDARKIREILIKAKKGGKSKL
#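 Biochemical qHTS of compounds, final roughly 60 µM downward over six points, against 10 nM purified firefly luciferase using Km concentrations of substrates (10 uM D-luciferin, 10 uM ATP) in Tris acetate pH 7.5 buffer; luminescence output.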
# NPC1 prom act = activators of NPC1 promoter | AID 485313 | Potency, µM (series often up to 9.22 µM), without a hit: at the highest dose activation, actives largely listed as activators | Huh7 NPC1 promoter luciferase reporter, 24 h | 2.4% of 320,000 active; further: % of control where 0% means no effect; nearly all actives have a fitted effect of over 60% in size
#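 Luminescence read-out of NPC1 promoter-driven luciferase in stably transfected Huh7 cells; compounds delivered in DMSO and left 24 h at 37C, 5% CO2, qHTS titration format.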
# SMN2 splice enh = SMN2 splice variant enhancement. AID 1458. Potency, µM (series often up to 46.1 µM), inactives show at the highest dose activity change, positive = activation, hits mostly activators. 2.8% of 210,000 active. HEK293 SMN2-luciferase splicing reporter, luminescence, 30-36 h; further: % of control where 0% means no effect; nearly all actives have a fitted effect of over 55% in size
#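 HEK293 cells carry an SMN2 […]–luciferase reporter in which exon 7 inclusion puts luciferase in frame. Cells were plated 10-12 h before compound addition, then incubated 30-36 h at 37C. ONE-Glo luminescence was read; sodium butyrate at 4.5 mM final served as control.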
# ELG1 DNA repair = inhibitors of ELG1-dependent DNA repair in HEK293T cells | HEK293T ELG1-luciferase reporter, luminescence, 16 h; DNA damage induced by 5-fluorouridine | Potency, µM (doses to about 46.1 µM), for inactives: top-dose activity change, negative = inhibition, usual class: inhibitors | 2.3% of 330,000 active; further: on the % scale 0 is the no-effect control and ±100 the full control effect; nearly all actives have a fitted effect of over 55% in size
#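 Cells (2,000 per well) received 5-fluorouridine plus test compound or DMSO and were incubated 16 hr at 37 °C, 5% CO2. Luciferase activity was read by luminescence 30 min after ONE-Glo addition; signal suppression marked inhibition of damage-induced ELG1 function.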
# Rab9 promoter act = activators of Rab9 promoter; Huh7 Rab9 promoter-luciferase reporter, luminescence, 24 h; Potency, µM (titrated, usually from 9.22 µM), for the others: at the top dose activation, negative = inhibition, usual class: activators; 2.8% of 320,000 active; further: % of control where 0% means no effect; nearly all actives have a fitted effect of over 60% in size
#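 Quantitative HTS format; Huh7 Rab9-luciferase reporter cells (1500/well) receive compound 2 h post-plating, incubate 24 h at 37 °C, then get luciferase reagent for 10 min before luminescence reading.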
# ELG1 genotoxic = inducers of genotoxicity in HEK293T ELG1-luciferase cells | HEK293T ELG1-luciferase reporter, luminescence, 16 h | Potency, µM (doses to about 46 µM), inactives show at the top dose activity change, positive = activation, actives largely listed as activators | 1.3% of 330,000 active | AID 504466; further: % of control where 0% means no effect; nearly all actives have a fitted effect of over 60% in size
#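 16 hr compound incubation (37 °C, 5% CO2) of HEK293T cells carrying luciferase-tagged ELG1; luciferase then measured by ONE-Glo luminescence after 30 min at RT.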
# Active calls of the source: *; ? = inconclusive; · = no result shown; ! = a repeat was not active. Rows were chosen to be rich in hits. Some 9.2% of all compounds tested hit in one or more screens of this group. The call rests on the fitted dose curve; in most records, active means well fitted curve in the direction sought with a large enough effect; inconclusive means small, poorly fitted or top-dose-only effect, or another doubt; inactive means no such curve, though single readings can be large; an effect the other way counts as inactive or inconclusive. Potency means the concentration at half of the fitted maximal effect.
SMILES,FLuc modulator,NPC1 prom act,SMN2 splice enh,ELG1 DNA repair,Rab9 promoter act,ELG1 genotoxic
COc1cccc(/C=N/Nc2cc(Cl)nc(C)n2)c1O,3µM*,?,·,?,2%,7%
Cc1cccc(NC(=O)Nc2ccc(Cl)c(Cl)c2)n1,2.4µM*,?,·,?,?,?
Cc1ccc(C(=O)c2cc3ccccc3o2)cc1,2.1µM*,2µM*,?,?,2.2µM*,?
COc1cc(/C=C(\C#N)C(=O)NCC2CCCO2)ccc1O (configuration not stated),-4%,-2%,11%,16%,-3%,5%
Cc1ccc(S(=O)(=O)N2CCCCC2)cc1NC(=O)Cn1cc(C(F)(F)F)ccc1=O,-8%,0%,·,-7%,-3%,0%
COc1cccc(-c2cc(C(=O)N3C(C)CCCC3C)no2)c1 (configuration not stated),11µM*,5µM*,14µM*,?,3.2µM*,7.1µM*
COc1ccc(C(=O)NCCN2CCOCC2)c(OC)c1,-2%,-4%,11%,-20%,3%,-1%
COc1ccccc1CNC(=O)CNCCc1ccc(OC)c(OC)c1,1%,-6%,·,0%,-4%,1%
CCOc1ccc(C(=O)NCC2OCCc3ccccc32)cc1 (configuration not stated),17µM*,8%,24%,?,13%,4%
Cc1ccc2nc(NC(=O)CCCc3nc4ccccc4s3)sc2c1,17µM*,-20%,23%,?,-19%,?
CCC(=O)N1c2ccccc2CC1C(=O)NCc1cc(OC)ccc1OC (configuration not stated),-3%,·,·,·,·,·
Cc1cc(C(=O)Nc2ccc(Cl)cc2)c(C)n1Cc1cccs1,0.6µM*,0.71µM*,·,?,0.32µM*,2.3µM*
Cc1cc2nc3s/c(=C/c4ccc(-c5ccccc5C(=O)O)o4)c(=O)n3c2cc1C,4.8µM*,15%,·,2%,11%,5%
COc1cc(NC(=O)C2=C(C)Nc3nnnn3C2c2ccc(SC)cc2)c(OC)cc1Cl (configuration not stated),-19%,·,0%,·,·,·
O=S(=O)(NCc1cc(-c2ccc(Cl)cc2)no1)c1ccccc1,3%,2%,-5%,11%,1%,3%
O=C(Nc1ccc(N2CCCCC2)cc1)C(Cl)c1ccccc1 (configuration not stated),3µM*,?,16%,?,0%,10µM*
Cc1cccc(CNc2ncnc3ccc(-c4cccc(C)c4)cc23)c1,-4%,2%,·,·,-1%,·
CCOC(=O)c1cnc2c(OC)cccc2c1N1CCN(c2ccccc2OC)CC1,-6%,-1%,·,10µM*,-4%,-7%
S=C1NC2(CCCCC2)Nc2ccccc21,0%,-14%,·,-5%,9%,-5%
O=C(CSc1nnc(CNC(=O)c2c(F)cccc2F)o1)NCc1ccco1,2%,-8%,·,6%,6%,6%
CC(C)(O)C#Cc1ccc([C@@H]2C[C@H]3CN(c4ccccc4)C(=O)[C@]34CCCN24)s1,3%,-37%,?,-15%,-32%,-3%
COc1ccccc1N(C)S(=O)(=O)c1ccc(C(=O)Nc2ccc(N3CCOCC3)cc2)cc1,3%,0%,-46%,23µM*,-6%,-11%
COc1ccccc1N1CCN(S(=O)(=O)CCNC(=O)c2ccc(Br)o2)CC1,2%,1%,·,-2%,4%,-3%
Cc1cc(NCCCn2ccnc2)n2nc(-c3ccc(Cl)cc3)cc2n1,?,?,3%,?,21%,13%
CCC(=O)Nc1ccc(OCc2nc3ccccc3s2)cc1,4.3µM*,2µM*,5µM*,?,0.63µM*,2.9µM*
SMILES,FLuc modulator,NPC1 prom act,SMN2 splice enh,ELG1 DNA repair,Rab9 promoter act,ELG1 genotoxic
Cc1cccc(C(=O)O/N=C2\CCS(=O)(=O)c3sccc32)c1,3.4µM*,4%,-8%,3%,3%,0%
Cc1cc(C)c(C)c(S(=O)(=O)N2CCN(c3ccc(O)cc3)CC2)c1C,-18%,1%,-20%,?,-8%,3%
CN(C)C(=O)c1c(NC(=O)c2ccccc2)sc2c1CCC2,-4%,8%,·,-1%,-1%,2%
O=C(Oc1ccc(C(=S)N2CCCCC2)cc1)c1ccccc1,?,-6%,·,4%,-12%,3%
O=C1/C(=C/c2ccco2)Cc2ccccc21,13µM*,-2%,-1%,?,0%,?
O=C(c1ccc(C(F)(F)F)cc1)N1CCN(S(=O)(=O)c2ccc3c(c2)OCCCO3)CC1,1%,-2%,·,?,-4%,16%
CC(=O)N1CCC2(CC1)OC(=O)C(C)=C2C(=O)Nc1ccccc1C(F)(F)F,2%,·,·,·,·,·
O=C(O)c1cccc(NC(=O)c2ccc3c(c2)C(=O)N(CC2CCCO2)C3=O)c1 (configuration not stated),0.48µM*,5%,4%,-2%,1%,1%
Cc1ccc(CNC(=O)C(C)n2nc(C)c3sc4ccccc4c3c2=O)cc1 (configuration not stated),13µM*,·,·,·,·,·
Cc1cc(NC(=O)Nc2ccc(Cl)c(Cl)c2)n(-c2ccccc2)n1,-17%,-2%,·,0%,16%,-5%
Cc1nc2cc(NC(=O)c3ccc(Cl)cc3)ccc2n1C,4.3µM*,0.28µM*,·,?,0.28µM*,1µM*
CCCOc1ccc(C(=O)N2CCCc3ccccc32)cc1,-5%,7%,8%,2%,0%,30%
O=C(NCCc1ccccc1Cl)c1ccc2c(c1)nc1n2CCOC1,4.8µM*,·,·,·,·,·
CCOC(=O)c1ccc(N/C=C\C(=O)c2cccc(OC)c2)cc1,3µM*,?,?,?,?,16%
Cc1ccc(S(=O)(=O)NCc2ccccc2)cc1C(=O)N1CC(C)CC(C)C1 (configuration not stated),2%,-2%,·,-18%,-13%,-3%
O=C(c1cc(-c2ccncc2)nc2ccccc12)N1CCOCC1,-1%,-9%,·,?,3%,-4%
O=[N+]([O-])c1cc(C(F)(F)F)ccc1NCCOc1ccccc1,13µM*,?,?,?,?,?
COc1cccc(-c2nc3ccccc3s2)c1,0.85µM*,13%,?,?,?,2.1µM*
CC(C)(C)NS(=O)(=O)c1cc(C(=O)O)ccc1Cl,-8%,-3%,3%,-4%,-4%,0%
NC(=O)C1CCN(c2nc(-c3ccc(F)cc3)cs2)CC1,2%,2.2µM*!,·,?,1.4µM*!,0%
COc1cccc(-c2cc(C(=O)N/N=C/c3ccco3)c3ccccc3n2)c1,3.4µM*,-1%,·,2%,1%,1%
